Consider 39 molecules from PubChem BioAssay AID772 (SRMLSC, 2007).

In all, about 3,300 compounds went through this assay and about 20 (0.6%) were called active.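 Rule for the calls: active = growth inhibition above 90%, meaning viable cell count cut by more than 90% versus vehicle controls; inactive = growth inhibition below 90%.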 The sample as a whole holds a higher share of actives than the screen did.

This experiment in a line: HT29 colon tumor cell growth inhibition, primary screen, imaging, high content imaging, 72 h, CellTiter-Glo (AID 772).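 For condensed nuclei: condensed means nuclear area below control median minus 1.5 SD.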 Particulars: HCS imaging cell count, at 10 µM, stronger effect = higher value; for condensed nuclei: measured here: percent cells with condensed nuclei. (In general: In ATP-based viability assays light output follows the ATP content of the culture.)
[1] abbreviates: measured here: ATP CellTiter-Glo viability.

Take `Cc1ccc(N2C(=O)[C@@H]3[C@H](C2=O)C2CCCN2[C@@H]3C(=O)c2ccccc2)cc1` (some centres not stated): the growth inhibition was 61.8% (inactive) and the condensed nuclei was determined as 4.55%. Besides, the growth inhibition under setting [1] is 9.87%.

Turning to `COc1cccc(-c2nc(NCCN3CCOCC3)c3ccccc3n2)c1O`, the growth inhibition was 38% (inactive) and the condensed nuclei was 23.4%. Besides, the growth inhibition under setting [1] is 86.2%.

For the molecule `CCOC(=O)C1CCN(C(C)=C2C(=O)c3ccccc3C2=O)CC1`, the growth inhibition was -17.6% (inactive) and the condensed nuclei was 15.2%. The growth inhibition under setting [1] is -13.6%.

As for `CC1(C)NC(=O)N(CC(O)COc2ccccc2C(=O)Nc2ccccc2)C1=O` (configuration not stated), the growth inhibition is -19.4% (inactive) and the condensed nuclei stood at 5.25%. For the same molecule, the growth inhibition under setting [1] was -40.4%.

With `CN(C)CC(O)COc1cccc(OCC(O)CN(C)C)c1` (configuration not stated), the growth inhibition was -49% (inactive) and the condensed nuclei is 5.18%. Under setting [1], the growth inhibition was determined as -41%.

In the case of `COC(=O)C(NC(C)=O)(Nc1ccc(Br)cn1)C(F)(F)F` (configuration not stated), the growth inhibition was -46.6% (inactive) and the condensed nuclei is 2.33%. Besides, the growth inhibition under setting [1] is -39%.

Turning to `Cc1ccc2[nH]c3c(N4CCN(Cc5ccccc5)CC4)ncnc3c2c1`, the growth inhibition was 50.9% (inactive) and the condensed nuclei was 2.3%. In addition, the growth inhibition under setting [1] was 7.07%.

Regarding `Cc1nc(/N=C(\N)Nc2ccccc2)nc2ccccc12`, the growth inhibition was -39.5% (inactive) and the condensed nuclei was found to be 3.28%. Moreover, under setting [1], the growth inhibition was determined as -11.8%.

On to `CCOc1cccc(-c2nnc3sc(-c4cc(OC)c(OC)c(OC)c4)nn23)c1`, for which the growth inhibition is -44.5% (inactive) and the condensed nuclei is 2.45%. Moreover, the growth inhibition under setting [1] is -50.4%.

Consider `COc1ccc(Cn2c(CCCO)nc3ccccc32)cc1OC`, for which the growth inhibition was 32.8% (inactive) and the condensed nuclei is 5.26%. The growth inhibition under setting [1] is 6.64%.

As to `COC(=O)/C=c1/s/c(=C(/C#N)C(=O)N2CCOCC2)n(-c2ccccc2)c1=O`, the growth inhibition was -9.52% (inactive) and the condensed nuclei amounted to 5.81%. The growth inhibition under setting [1] was -73%.

Turning to `COc1cc2nc(N3CCN(C(=O)c4ccco4)CC3)nc(N)c2cc1OC`, the growth inhibition is 94.7% (active) and the condensed nuclei is 30.2%. Also, the growth inhibition under setting [1] is 67.4%.

For `O=C(OCC#CCSc1nnc(-c2ccccc2)o1)c1cccs1`, the growth inhibition was 38% (inactive) and the condensed nuclei was 10.3%. The growth inhibition under setting [1] is 5.5%.

Take `CCOC(=O)C1=C(N)n2c(s/c(=C\c3ccco3)c2=O)=C(C(=O)OC(C)C)C1c1ccco1` (configuration not stated): the growth inhibition is 50% (inactive) and the condensed nuclei amounted to 23.3%. Further, under setting [1], the growth inhibition was determined as -8.27%.

For the molecule `Cc1cc(=O)oc(C)c1C(=O)NCCC1=CCCCC1`, the growth inhibition is 26.9% (inactive) and the condensed nuclei is 17.3%. The growth inhibition under setting [1] is 32.2%.

For `Clc1ccc(-n2ncc3c(NCc4ccco4)ncnc32)cc1`, the growth inhibition was 90.8% (active) and the condensed nuclei was 40%. Moreover, the growth inhibition under setting [1] stood at 93.7%.

For the molecule `C=CCOC(=O)C1=C(C)NC(SCC(=O)Nc2ccc(C)c(Cl)c2)=C(C#N)C1c1ccco1` (configuration not stated), the growth inhibition is 81.3% (inactive) and the condensed nuclei came out at 10.5%. Under setting [1], the growth inhibition was 81.8%.

Consider `Cc1ccccc1N1C(=O)CC(Sc2nnc(-c3ccccc3)o2)C1=O` (configuration not stated), for which the growth inhibition is -77.9% (inactive) and the condensed nuclei turned out to be 3.38%. Besides, under setting [1], the growth inhibition turned out to be -47.7%.

Turning to `CCN(CC)CCN1C(=O)C(O)=C(C(=O)c2cccs2)C1c1ccccn1` (configuration not stated), the growth inhibition is -42% (inactive) and the condensed nuclei is 3.64%. Moreover, the growth inhibition under setting [1] is -45.7%.

With `CC1(C)Cc2c(C#N)c(SCc3nc4ccccc4[nH]3)nc(N3CCOCC3)c2CO1`, the growth inhibition is 90.8% (active) and the condensed nuclei stood at 5.26%. In addition, under setting [1], the growth inhibition was determined as 83.4%.

Consider `CCCCC(=O)c1c(C)cc(C)[nH]c1=O`, for which the growth inhibition is -16.9% (inactive) and the condensed nuclei was 1.27%. Moreover, the growth inhibition under setting [1] was -46.2%.

`COC(=O)c1ccccc1NC(=O)C1COc2ccccc2O1` (configuration not stated): the growth inhibition was 16.2% (inactive) and the condensed nuclei turned out to be 13.5%. In addition, under setting [1], the growth inhibition was determined as 13.5%.

Turning to `Cc1cccc(OCC(=O)N2CCC(N3CCCCCC3)CC2)c1`, the growth inhibition was -20.3% (inactive) and the condensed nuclei is 13.8%. Further, the growth inhibition under setting [1] is -10.7%.

For the molecule `Fc1ccc2[nH]c3c(N4CCN(C5CCCCC5)CC4)ncnc3c2c1`, the growth inhibition was 86.8% (inactive) and the condensed nuclei was 43.8%. In addition, the growth inhibition under setting [1] was 96.8%.

`COC(=O)c1[nH]c(C)c(/C(O)=C2\C(=O)C(=O)N(CCN3CCOCC3)C2c2cccnc2)c1C` (configuration not stated): the growth inhibition is -38.7% (inactive) and the condensed nuclei was found to be 3.67%. Under setting [1], the growth inhibition is -21.1%.

Regarding `Cc1ccc(N2C(=O)C3ON(c4ccccc4)C(c4ccncc4)C3C2=O)c(C)c1` (configuration not stated), the growth inhibition was 10.2% (inactive) and the condensed nuclei was 8.14%. In addition, the growth inhibition under setting [1] was 1.38%.

Consider `CC(C)CC(NC(=O)OC(C)(C)C)C(=O)NCc1ccccc1` (configuration not stated), for which the growth inhibition was 9.38% (inactive) and the condensed nuclei came to 1.7%. In addition, the growth inhibition under setting [1] is -13%.

As to `CC1(C)CC(=O)C2=C(C1)OC(N)=C(C#N)C2C1C=CCCC1` (configuration not stated), the growth inhibition is 59.5% (inactive) and the condensed nuclei was 3.5%. Moreover, the growth inhibition under setting [1] turned out to be 32.2%.

On to `CCCCCNC(=O)C(C#N)c1nc2ccccc2nc1N1CC(C)OC(C)C1` (configuration not stated), for which the growth inhibition was 31% (inactive) and the condensed nuclei was found to be 8.13%. The growth inhibition under setting [1] is -14.9%.

Take `CCCOc1ccc(CSC(CC(=O)O)C(=O)O)cc1` (configuration not stated): the growth inhibition was -29% (inactive) and the condensed nuclei was 0.98%. Also, under setting [1], the growth inhibition is -72.1%.

In the case of `CCN(CC)CCN1C(=O)C(=O)/C(=C(/O)c2c(C)[nH]c(C(=O)OC)c2C)C1c1cccc(OC)c1` (configuration not stated), the growth inhibition is -109% (inactive) and the condensed nuclei stood at 4.61%. Also, the growth inhibition under setting [1] is -54.7%.

Consider `N#CC1=C(N)OC2=C(C(=O)CCC2)C1CCc1ccccc1` (configuration not stated), for which the growth inhibition was 12% (inactive) and the condensed nuclei came to 5.15%. For the same molecule, the growth inhibition under setting [1] is -15.7%.

Turning to `N#Cc1c(N)nc(SCC(=O)NCCc2ccccc2)c(C#N)c1-c1cccs1`, the growth inhibition was 31.9% (inactive) and the condensed nuclei turned out to be 7.98%. In addition, the growth inhibition under setting [1] is 4.22%.

On to `O=C(NC1CCCCC1)N1CCSC1=Nc1ccccc1`, for which the growth inhibition is 54.8% (inactive) and the condensed nuclei was 9.09%. Moreover, the growth inhibition under setting [1] was 12.5%.

`C=CCNc1nc(C2(C)CC3(CC(C)(C)OC3=O)C(=O)O2)cs1` (configuration not stated): the growth inhibition was -18.2% (inactive) and the condensed nuclei came to 1.83%. Besides, the growth inhibition under setting [1] was -56.2%.

For `C=CCOC(=O)C1=C(C)OC(N)=C(C#N)C1c1ccoc1` (configuration not stated), the growth inhibition was 45.6% (inactive) and the condensed nuclei worked out at 6.32%. The growth inhibition under setting [1] was 21.7%.

On to `Clc1cccc(-c2nn3c(-c4cccc(Cl)c4)nnc3s2)c1`, for which the growth inhibition was -66.5% (inactive) and the condensed nuclei was found to be 7.77%. In addition, the growth inhibition under setting [1] was -37.2%.

Regarding `N#Cc1nc(COc2ccc(Br)cc2)oc1N1CCCC1`, the growth inhibition is 31.9% (inactive) and the condensed nuclei turned out to be 13.2%. In addition, the growth inhibition under setting [1] was -4.22%.

Regarding `CCN(CC)c1ccc2cc(-c3nnc(-c4ccncc4)o3)c(=O)oc2c1`, the growth inhibition is 99.1% (active) and the condensed nuclei was 4.75%. Besides, the growth inhibition under setting [1] is -9.72%.
